# DT40 TDP1 CPT = growth inhibition of DT40 Tdp1-/-;hTDP1 cells with camptothecin (screen for TDP1 inhibitors); Potency, µM (titrated, usually from 46.2 µM), inactives show at the top dose activity change, negative = growth inhibition, usual class: inhibitors; 420,000 compounds, 12% hits; AID 686979; chicken DT40 Tdp1-/-;hTDP1 cells + 20 nM CPT, ATP luminescence, 48 h; further: potency means the concentration at half of the fitted maximal effect; on the % scale 0 is the no-effect control and ±100 the full control effect; nearly all actives have a fitted effect of over 55% in size
#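 Chicken DT40 Tdp1-/- cells complemented with human TDP1, 400 cells/well, exposed to compounds plus 20 nM camptothecin for at least 48 h at 37 C; viability read as ATP content by CellTiter-Glo luminescence.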
# IL1B secr inh = inhibitors of inflammasome signaling (IL-1 beta secretion); THP-1 LPS/ATP IL-1B secretion, AlphaLISA, 16 h; hits give low values; activity change, % at 57.5 µM; 360,000 compounds, 4.7% hits; AID 743279; in the data active means activity change below about -50%; inconclusive means mostly about -30% to -49%; further: on the % scale 0 is the no-effect control and ±100 the full control effect
#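 Secreted IL-1B measured by AlphaLISA bead assay after 16 h compound exposure of THP-1 cells; compounds (final up to 57.5 uM) added 1 h before LPS (250 ng/mL) and ATP (1.25 mM) stimulation; lower signal means less secretion.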
# Chronic BCR inh = chronic active BCR signaling inhibition; ABC-DLBCL IkBa-CBG/CBR reporter, luminescence ratio, 4 h; 340,000 compounds, 0.05% hits; Potency, µM (series often up to 46.1 µM), for the others: top-dose activity change, negative = inhibition, most hits filed as inhibitors; active means well fitted inhibition curve with a large enough effect in the signal ratio, with a control signal flat, not every such curve was filed as active; inconclusive means small, poorly fitted or top-dose-only effect, or effect the other way, or a change in a side signal; the % refers to the signal ratio;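 further: potency means the concentration at half of the fitted maximal effect; plate controls were basal doxycycline-induced cells for no effect and cells given 10 µM MG132 for full effect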
#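 Cell line TMD8 (human ABC DLBCL), stably expressing tet-inducible CBG68-IkBa fusion and CBR; IMDM/0.5% FBS; cpd up to 46 uM; dox induction, 4 h, 37C/5% CO2; dual luminescence; green/red ratio; MG132 control.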
# SW480 rerep = inducers of DNA re-replication in SW480 colon cancer cells; SW480 DNA re-replication, Hoechst DNA content imaging, 48 h; Potency, µM (doses to about 46.1 µM), without a hit: at the top dose re-replication activation, usual class: activators; 340,000 compounds, 1.8% hits; AID 624297; further: potency means the concentration at half of the fitted maximal effect; % of control where 0% means no effect; nearly all actives have a fitted effect of over 55% in size
#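 DNA re-replication was detected as more nuclei of elevated Hoechst intensity after 48 hr exposure to compound (23 nL pinned per well of 250 cells).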
# TDP1 cell noCPT = qHTS for Inhibitors of human tyrosyl-DNA phosphodiesterase 1 (TDP1): qHTS in cells in absence of CPT | Potency, µM (highest dose often 46.2 µM), without a hit: top-dose activity change, negative = growth inhibition, most hits filed as inhibitors | DT40 Tdp1-/- hTDP1 cells, no CPT, ATP luminescence, 48 h | 420,000 compounds, 15% hits; further: potency means the concentration at half of the fitted maximal effect; on the % scale 0 is the no-effect control and ±100 the full control effect; nearly all actives have a fitted effect of over 55% in size
#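 Seeded 400 DT40-hTDP1 cells/well (vehicle DMSO, no 20 nM CPT); pinned compounds; ≥48 hr at 37 °C; CellTiter-Glo luminescence as viability measure.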
# MCF10A rereplic = induces DNA re-replication in MCF 10a normal breast cells; MCF 10A DNA re-replication, Hoechst nuclear intensity, 48 h; Potency, µM (top dose mostly 46.1 µM), for the others: top-dose activity, positive = re-replication, usual class: activators; 350,000 compounds, 2.9% hits; AID 624296; further: potency means the concentration at half of the fitted maximal effect; % of control where 0% means no effect; nearly all actives have a fitted effect of over 50% in size
# * = called active by the depositor; i = inactive; ? = inconclusive; · = no result given. This is a sample that favours compounds with a hit; in the whole collection about 19% have one here. Unless noted, the call rests on the fitted dose curve; in most records, active means well fitted curve in the direction sought with a large enough effect; inconclusive means small, poorly fitted or top-dose-only effect, or another doubt; inactive means no such curve, though single readings can be large; an effect the other way counts as inactive or inconclusive.
SMILES,DT40 TDP1 CPT,IL1B secr inh,Chronic BCR inh,SW480 rerep,TDP1 cell noCPT,MCF10A rereplic
COc1ccc(C(C#N)=C2C=CC(=NO)C=C2)cc1,5.2µM*,-101*,?,?,10µM*,23µM*
O=C(Nc1cc2c3c(c1)CC(=O)N3CCC2)c1ccc(Cl)cc1,?,?,?,-20%,?,2%
CCN(CC)C(=O)c1[nH]cnc1C(=O)Nc1ccccc1F,-9%,6,·,·,-16%,·
COCCNC(=S)N1CCC(C(=O)c2ccc(F)cc2)CC1,-5%,7,·,-5%,?,-3%
Cc1[nH]c2ccccc2c1C(=O)/C=C/c1ccccc1,?,-96*,?,?,?,?
Cc1ccc(S(=O)(=O)N2CCCCC2)cc1NC(=O)Cn1cnnn1,-2%,-10,-1%,-12%,0%,?
c1ccc(-c2nnc3oc(-c4cccs4)nn23)cc1,23µM*,-104*,·,·,12µM*,·
CC(=O)N(c1ccc(Cl)cc1)C1SC(=O)N(c2ccccc2)C1=O (centres undefined),-6%,·,·,·,?,·
COc1ccc2nc(C)cc(N/N=C/c3cccc(OC)c3O)c2c1,?,-99*,?,?,?,?
Cc1nc(-c2ccccc2)sc1C(=O)Nc1ccc(S(N)(=O)=O)cc1,-25%,-5,9%,5%,13µM*,?
Cc1c(CN2CCC(Oc3ccc(C(=O)N4CCCCC4)cc3)CC2)cnn1C,2%,i,0%,-6%,5%,1%
COc1ccc(NC(=O)CN(C)C(=O)CCCNC(=O)c2ccc(Cl)cc2)cc1,-1%,2,-20%,-1%,5%,0%
CCOC(=O)c1ccc(NC(=O)CN(C)S(=O)(=O)c2ccc(Br)s2)cc1,5%,-72*,?,-1%,?,?
CCNC(=O)CC1C(=O)N(c2ccc(F)cc2)C(=S)N1CCc1ccncc1 (centres undefined),-9%,2,-8%,-4%,3%,8%
Cc1cccc2c1NC(=O)C2(O)N1CCCC(C)C1 (centres undefined),-1%,9,0%,-2%,1%,5%
O=C(COC(=O)c1cc(-c2ccccn2)nc2ccccc12)Nc1ncc(C(F)(F)F)cc1Cl,?,30,12%,-5%,?,17%
CC1CCC(NC(=O)C2CCC(CNS(=O)(=O)c3cccc4nsnc34)CC2)CC1 (centres undefined),-29%,22,-6%,1%,?,28%
CCOc1ccc2nc(Cl)c(/C=C/C(=O)c3ccco3)cc2c1,10µM*,?,-12%,16%,15µM*,28%
Cn1c(=O)c2c(nc(C(O)c3ccccc3)n2C)n(C)c1=O (centres undefined),-7%,29,·,-5%,-5%,3%
COc1ccc(N(C)S(=O)(=O)c2cccc(C(=O)NC3CCC(C)CC3)c2)cc1 (centres undefined),?,?,?,?,16µM*,?
CCC(=O)N1CCc2cc(S(=O)(=O)CCC(=O)N3CCN(c4ccc(Cl)cc4)CC3)ccc21,8.2µM*,-3,0%,-28%,4.1µM*,9%
COc1cc(CN2CCC(C(=O)NCC(C)(C)CN(C)C)CC2)ccc1OCc1ccccc1,6.5µM*,-9,-9%,6%,?,14%
O=C(NCc1ccccc1F)C(=O)NCC(c1cccs1)S(=O)(=O)c1cccs1 (centres undefined),-27%,·,-7%,·,?,·

# Source: PubChem BioAssay
